Inconclusive results are not listed. The source made the active and inactive calls. Calls come from the whole dose curve; as a rule, active = well fitted curve in the direction sought with a large enough effect; inconclusive = small, poorly fitted or top-dose-only effect, or another doubt; inactive = no such curve, though single readings can be large; an effect the other way counts as inactive or inconclusive.
Experiments:
C33A = test: Primary qHTS to identify gynecologic anti-cancer compounds using libraries of approved drugs and bioactive compounds (AID 1345084); settings: Gynecologic cancer cell panel viability, ATPlite luminescence, 48 h; series mostly up to 57.5 µM; note: nearly all actives have a fitted effect of over 55% in size
Procedure, shortened: (§1)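 Cytotoxicity screen measuring ATP content by luciferase luminescence. Each compound is applied at five concentrations for 48 h at 37 C with 5% CO2.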

CAOV3 = test: as above; settings: Gynecologic cancer cell panel viability, ATPlite luminescence, 48 h; series mostly up to 57.5 µM
Procedure, shortened: as §1

CASKI = test: as above; settings: Gynecologic cancer cell panel viability, ATPlite luminescence, 48 h; series mostly up to 57.5 µM
Procedure, shortened: as §1

Es-2 = test: as above; settings: Gynecologic cancer cell panel viability, ATPlite luminescence, 48 h; series mostly up to 57.5 µM
Procedure, shortened: as §1

HeLa = test: as above; settings: Gynecologic cancer cell panel viability, ATPlite luminescence, 48 h; series mostly up to 57.5 µM
Procedure, shortened: as §1

Hek293T = test: as above; settings: Gynecologic cancer cell panel viability, ATPlite luminescence, 48 h, control line for the selectivity index; series mostly up to 57.5 µM
Procedure, shortened: as §1

JEG-3 = test: as above; settings: Gynecologic cancer cell panel viability, ATPlite luminescence, 48 h; series mostly up to 57.5 µM
Procedure, shortened: as §1

OV90 = test: as above; settings: Gynecologic cancer cell panel viability, ATPlite luminescence, 48 h; series mostly up to 57.5 µM
Procedure, shortened: as §1

PA-1 = test: as above; settings: Gynecologic cancer cell panel viability, ATPlite luminescence, 48 h; series mostly up to 57.5 µM
Procedure, shortened: as §1

SKOV3 = test: as above; settings: Gynecologic cancer cell panel viability, ATPlite luminescence, 48 h; series mostly up to 57.5 µM
Procedure, shortened: as §1

MKL-1 = test: qHTS assay to identify novel small-molecules to repurpose for Merkel cell carcinoma treatment (AID 1296009); settings: MCC and control cell lines, CellTiter-Glo viability, 72 h; series mostly up to 46 µM; note: potency is the fitted concentration of half-maximal effect; nearly all actives have a fitted effect of over 60% in size
Procedure, shortened: (§2)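 Cell viability measured by CellTiter-Glo following 72 hr compound treatment at 37 degree celsius, with NPC and MIPE libraries tested in 8- and 11-point concentration series.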

MKL-2 = test: as above; settings: MCC and control cell lines, CellTiter-Glo viability, 72 h; series mostly up to 46 µM
Procedure, shortened: as §2

Measured: Potency

CCN1CCN(c2cc3c(cc2F)c(=O)c(C(=O)O)cn3C2CC2)CC1
not listed: MKL-1 | MKL-2
inactive: all other assays above

CC1=C(C(=O)OC(C)C)C(c2cccc([N+](=O)[O-])c2)C(C(=O)OC2CN(C(c3ccccc3)c3ccccc3)C2)=C(N)N1 (configuration not stated)
active: MKL-1 21.1 µM | MKL-2 16.8 µM
inactive: all other assays above

O=C(O)CCCCC(=O)O
not listed: MKL-1 | MKL-2
inactive: all other assays above

CC(=O)OCC(=O)[C@@]12OC(C)(C)O[C@@H]1C[C@H]1[C@@H]3C[C@H](F)C4=CC(=O)C=C[C@]4(C)[C@@]3(F)[C@@H](O)C[C@@]12C
not listed: CAOV3 | MKL-1 | MKL-2
inactive: all other assays above

CC(C)(C)CC(C)(C)c1ccc(O)c(Cc2ccc(Cl)cc2Cl)c1
inactive: C33A | CAOV3 | CASKI | JEG-3 | OV90 | PA-1
